Giardia killer: Small Molecules that selectively kill Giardia lamblia: qHTS | activity change, % at 7.66 µM, hits read low | actives 0.15% (n = 340,000) | Giardia lamblia trophozoite viability; in the data active = activity change below about -80%; inconclusive = between about -30% and that limit;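 also: parasites exposed to compound for two days anaerobically before the ATP read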
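Trophozoites 100 cells/well + cpd; 48 hrs, 37 deg C, anaerobic. ATPLite 1-Step added, 15-30 min RT, luminescence read (ATP-based viability).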
KB-V1 MDR tox: qHTS assay for MDR1-selective chemotherapeutics: Primary screen using the drug-selected MDR subline cells KB-V1. Potency, µM (doses to about 46.1 µM), actives largely listed as cytotoxic. AID 1347076, 2019. actives 3.4% (n = 400,000). KB-V1 MDR cells viability, CellTiter-Glo, 72 h; also: nearly all actives have a fitted effect of over 60% in size
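Cytotoxicity via CellTiter-Glo luminescence after 72 h compound exposure at 37 degrees C. Cells: drug-selected KB-V1 line, DMEM phenol-red free plus 10% FBS. Compounds tested at multiple concentrations; normalized data fitted to concentration-effect curves.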
Nrf2 block: Nrf2 qHTS screen for inhibitors; A549 ARE-Fluc reporter, luciferase luminescence, 18-24 h; Potency, µM (highest dose often 46 µM), usual class: inhibitors; actives 2.1% (n = 360,000); also: nearly all actives have a fitted effect of over 60% in size
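Nrf2 activity is the BugLite luminescence, read 15 min after reagent at room temperature, following CellTiter-Fluor cytotoxicity readout (30 min, 37C). Compound titrations were applied for 18-24 h to 5000 A549 ARE_Fluc cells/well in 5% FBS OPTI-MEM.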
KB-3-1 tox: qHTS assay for MDR1-selective chemotherapeutics: Primary screen using the parental adenocarcinoma cell KB-3-1; actives 1.4% (n = 400,000); KB-3-1 viability, CellTiter-Glo ATP luminescence, 72 h; Potency, µM (highest dose often 46.1 µM), actives largely listed as cytotoxic; AID 1347075, 2019; also: nearly all actives have a fitted effect of over 60% in size
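Parental KB-3-1 adenocarcinoma cells in phenol-red-free DMEM with 10% FBS were pin-treated with compounds at several concentrations, incubated 72 h at 37 °C, and viability read by CellTiter-Glo luminescence; concentration-effect curves were fitted after normalization.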
PI4K2A inh: qHTS for small molecular inhibitors of PI4K2A. Phosphatidylinositol 4-kinase type 2-alpha (Homo sapiens), Q9BTU6. purified PI4K2A, ADP-Glo luminescence, 1 h; active compounds read low. activity change, negative = inhibition, % at 76.9 µM. actives 0.13% (n = 420,000). AID 1346378, 2018; in the data active = activity change below about -50%; inconclusive = mostly about -30% to -49%
Target sequence (Q9BTU6 whole entry, looked up): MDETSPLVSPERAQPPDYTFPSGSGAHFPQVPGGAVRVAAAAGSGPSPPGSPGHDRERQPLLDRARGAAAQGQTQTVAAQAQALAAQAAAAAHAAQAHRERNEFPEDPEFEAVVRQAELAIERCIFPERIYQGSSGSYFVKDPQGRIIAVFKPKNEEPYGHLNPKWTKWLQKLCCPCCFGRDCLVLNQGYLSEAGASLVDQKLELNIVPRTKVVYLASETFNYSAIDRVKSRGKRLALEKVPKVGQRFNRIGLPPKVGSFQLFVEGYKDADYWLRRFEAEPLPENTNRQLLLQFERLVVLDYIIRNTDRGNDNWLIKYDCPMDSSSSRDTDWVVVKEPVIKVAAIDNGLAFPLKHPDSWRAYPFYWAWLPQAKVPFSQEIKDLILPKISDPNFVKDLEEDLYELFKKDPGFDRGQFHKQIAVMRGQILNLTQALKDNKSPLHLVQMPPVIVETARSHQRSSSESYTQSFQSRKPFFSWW
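In this quantitative HTS, ADP production by PI4K2A was quantified luminescently after 1 h at ambient temperature; 100 microM adenosine served as plate-quality control.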
A549 tox: Nrf2 qHTS screen for inhibitors: counterscreen for cytotoxicity. A549 ARE-Fluc cells, CellTiter-Fluor viability, 18-24 h. Potency, µM (highest dose often 46 µM), usual class: inhibitors. actives 0.16% (n = 390,000). AID 504648, 2011
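Cytotoxicity counterscreen: CellTiter-Fluor fluorescence was measured in A549 ARE_Fluc cells after 18-24 h of compound exposure in a concentration series. The subsequent BugLite luminescent read reports ARE-luciferase activity.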
Numbers stand for hits; i = inactive; ? = inconclusive; nt = no result shown. Only some compounds are listed: those with a hit (about 5.7% of all), similar ones and a draw of the others. Unless noted, calls follow the shape of the dose curve; as a rule, active = well fitted curve in the direction sought with a large enough effect; inconclusive = small, poorly fitted or top-dose-only effect, or another doubt; inactive = no such curve, though single readings can be large; an effect the other way counts as inactive or inconclusive.

SMILES	Giardia killer	KB-V1 MDR tox	Nrf2 block	KB-3-1 tox	PI4K2A inh	A549 tox
CCc1cccc(C)c1NC(=O)COC(=O)c1c2c(nc3ccccc13)/C(=C\c1cccs1)CCC2	i	15µM	i	i	i	i
CCOC(=O)C(C(=O)Nc1ccc(C)cc1)C1CCCCC1 (configuration not stated)	i	9.2µM	nt	23µM	i	i
COc1ccc(C(=O)CSc2nc(=O)n(Cc3cccnc3)c3c2CCC3)cc1	i	15µM	i	i	i	i
Cc1cc([N+](=O)[O-])ccc1NC(=O)Nc1ccc(F)cc1F	i	15µM	?	?	i	?
Cc1cccc(C(=O)Nc2c(-c3ccccc3)nc3ncccn23)c1	nt	nt	nt	nt	i	nt
CCOC(=O)c1c(NC(=O)N/N=C/c2ccccc2OCC)sc(C(C)=O)c1C	i	?	i	16.4µM	i	i
CCOC(=O)Cn1cc(CN2CCS(=O)(=O)N(Cc3ccccc3)C(C(=O)OC)C2)nn1 (configuration not stated)	nt	nt	nt	nt	i	nt
O=C(CCCOc1ccc(Br)cc1)Nc1ccc(S(=O)(=O)N2CCOCC2)cc1	i	i	14.6µM	i	i	i
Cc1c[nH]c2cccc(-c3ccc4c(c3)OCO4)c12	nt	nt	nt	nt	i	nt
CCCCCOC(=O)Cc1c(O)c2ccccc2[nH]c1=O	i	i	i	i	i	i
Cc1ccc(OCCN2CCN(C(=O)CCC(=O)Nc3nnc(C(C)C)s3)CC2)cc1	i	?	12µM	i	i	?
CCCCOc1cccc(C(=O)Nc2cc(NC(=O)c3ccco3)ccc2OC)c1	nt	i	23µM	i	i	i
CC(C)(C)c1ccc(-c2nnc(SCC3CCCCO3)n2-c2ccc(Cl)cc2)cc1 (configuration not stated)	nt	nt	nt	nt	i	nt
O=[N+]([O-])c1ccc(-c2cc3ccccc3[nH]2)cc1	nt	i	nt	i	nt	nt
COC(=O)c1ccc(OC)c(CSc2nnc(COc3ccc(OC)cc3)o2)c1	i	i	13µM	i	i	nt
COc1cc(Cn2c(=O)oc3ccc(C)cc32)ccc1OCCC(C)C	nt	?	20.6µM	i	i	i
Cc1ccc(Nc2nc(N)nc(CSC(=S)N3CCN(c4ccccc4)CC3)n2)cc1	i	16µM	i	i	i	i
O=C(/C=C/c1cccs1)Nc1cccc([S+](=O)([O-])Nc2ccccc2F)c1	nt	i	nt	i	nt	nt
C/C(=N\OCC(=O)Nc1ccc2c(c1)OCCO2)c1ccc2c(c1)OCCO2	i	?	18µM	i	i	i
COc1cc2c(c(OC)c1OC)-c1ccc(OC)c(=O)cc1C(NC(=O)c1ccccc1)CC2 (configuration not stated)	i	?	?	0.0092µM	i	i
O=C(CCNS(=O)(=O)c1cccs1)N1CCN(c2cccc(C(F)(F)F)c2)CC1	i	16.4µM	?	i	i	i
CC(=O)N[C@H]1C[C@@H]2O[C@H](CO)CC[C@@H]2O[C@@H]1CCc1ccc(-c2ccc(F)cc2)cc1	nt	nt	nt	nt	i	nt
Cc1cc(C)c(S(=O)(=O)Nc2ccc(O)cc2)c(C)c1	i	?	i	i	i	i
CCOc1ccc(CCN2C(=S)N([C@@H](Cc3ccccc3)CN3CCC[C@@H]3CN3C(=S)NC[C@@H]3Cc3ccc(O)cc3)C[C@@H]2CC(C)C)cc1	nt	i	nt	i	i	nt
N=c1ccn(CC(=O)c2ccc(-c3ccccc3)cc2)cc1	i	i	7.31µM	5.17µM	i	?
SMILES	Giardia killer	KB-V1 MDR tox	Nrf2 block	KB-3-1 tox	PI4K2A inh	A549 tox
O=C(C1CCC(CNS(=O)(=O)c2ccc(Br)s2)CC1)N1CCN(c2ccc(F)cc2)CC1 (configuration not stated)	nt	?	?	i	i	i
CCCCNC(=O)C1CCCN1C(=O)Nc1cccc(C)c1 (configuration not stated)	nt	nt	nt	nt	i	nt
O=C(Nc1ccc(Cl)cc1Cl)[C@@H]1CC=C[C@@H]2CCN(Cc3ccccc3)C(=O)[C@@H]21	nt	?	nt	i	nt	nt
CCCCn1c(CN2CCN(C(=O)OCC)CC2)nc2c1c(=O)n(C)c(=O)n2C	i	13µM	?	?	i	i
Cc1nc2ccccc2nc1-c1csc(-c2ccccc2)n1	nt	?	nt	i	nt	nt
Cc1cc(OCC(=O)Nc2ccncc2)ccc1Cl	i	i	?	i	i	i
COc1ccc2nc(NC(=O)CCc3cc(OC)c(OC)c(OC)c3)sc2c1	i	20.6µM	i	i	i	i
O=C(COC(=O)c1ccc(Cl)c(Cl)c1)Nc1cccnc1Cl	i	i	i	i	i	i
Cc1nc(-c2ccc(C(=O)Nc3ccccc3F)cc2)cs1	?	12µM	?	?	-60	i
COC(=O)c1c(NC(=O)C2c3ccccc3Oc3ccccc32)sc(C)c1C	i	?	nt	i	i	?
C/C(=N/NC(=O)c1cccs1)c1c(C)[nH]n(-c2nc3ccccc3s2)c1=O	?	i	?	?	-66	i
CCCCC(C(=O)NCCC(C)C)N(CCCN1CCOCC1)C(=O)c1snc(C(N)=O)c1N (configuration not stated)	i	9.2µM	i	i	i	i
Cc1ccc2c(c1)N(C(=O)N1CCC(C(=O)NCCC3=CCCCC3)CC1)CC(C)O2 (configuration not stated)	nt	i	?	i	i	i
COc1ccc(CNC(=O)c2c(O)c3cccc4c3n(c2=O)CCC4)cc1	i	15µM	i	i	i	i
c1ccc(COc2ncnc3c2ncn3CCCN2CCN(Cc3cccc4ccccc34)CC2)cc1	nt	?	nt	14.6µM	i	nt
CCOc1cc(C2c3c(oc4ccccc4c3=O)C(=O)N2Cc2ccc3c(c2)OCO3)ccc1O (configuration not stated)	nt	i	i	i	i	i
Cc1ccccc1-c1nc(-c2ccccn2)no1	?	?	?	?	-51	i
CC1CC(C)CN(C(=O)/C(=C\c2ccccc2)c2ccccc2)C1 (configuration not stated)	i	8.2µM	i	?	i	i
Cc1cccc(CNC(=O)c2cccc(NC(=O)N3CCSc4ncccc43)c2)c1	nt	i	?	i	i	i
Cn1c(-c2ccccc2)cc2ccccc21	i	i	?	i	i	i
Oc1ccccc1CN(Cc1ccco1)CC(O)COCc1ccc(Cl)cc1 (configuration not stated)	i	?	i	i	i	i
O=C(CN1C(=O)C2(OCCCO2)c2ccccc21)NCc1ccc2ccccc2c1	nt	nt	nt	nt	i	nt
COc1ccc(S[C@]2(C(=O)N(C)C)CC(=O)N(C(=O)c3ccccc3)[C@@H]2c2ccc(OC)cc2)cc1	nt	nt	nt	nt	i	nt
O=S(=O)(c1cnc2ccccc2c1)N1CCN(c2nc(-c3cccs3)nc3ccccc23)CC1	i	nt	i	nt	nt	i
COc1ccc2c(c1)C=C/C2=C/c1ccc(N(C)C)cc1	nt	i	nt	i	nt	nt
NC1=NC(=O)/C(=C/c2ccccc2OCC(=O)Nc2ccc(F)cc2)S1	i	i	i	i	i	i
